Assay results published in the supplement of paper PMC6555819.

How the values were obtained:
Test in all cases: PBM binding z-score (relative to random genomic background probes); higher = stronger binding; sequences stand for … in GC…GCGATTGACAGCGTAGAATGAAGG
[1] = tested on: RARg:RXRa (NR concentration 270 nM, RXRa partner concentration 90 nM)
In short: (§1)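 Regression normalization was applied to scanned fluorescence from custom Agilent 4×180K protein-binding microarrays. Before scanning, arrays were incubated 1 h with ligand-free nuclear receptor dimers, and binding was detected with antibodies against each partner (one per run). Binding z-scores use the random background probes as reference.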

[2] = tested on: RARg homodimer (NR concentration 270 nM)
In short: as §1

[3] = tested on: RXRa DBDmut IVT, anti-RXR (DBD mutation: RXRa K156A/R161A, NR concentration 90 nM)
In short: as §1

[4] = tested on: RXRa homodimer (NR concentration 180 nM)
In short: as §1

[5] = tested on: THRa:RXRa (NR concentration 90 nM, RXRa partner concentration 90 nM)
In short: as §1

[6] = tested on: THRa homodimer (NR concentration 90 nM)
In short: as §1

[7] = tested on: VDR homodimer (NR concentration 270 nM)
In short: as §1

| Sequence | PBM binding z-score [1] | PBM binding z-score [2] | PBM binding z-score [3] | PBM binding z-score [4] | PBM binding z-score [5] | PBM binding z-score [6] | PBM binding z-score [7] |
| --- | --- | --- | --- | --- | --- | --- | --- |
| TAGCCTAGGGCATTCAGGGGCCAGTATAGAAAGC | 1.99 | 1.1 | -0.766 | 0.0553 | 1.2 | -0.586 | -0.169 |
| CACACTAGGTCACAGAGGTCAAAGTCCGTGCGTA | 7.55 | 8.04 | 3.26 | 8.19 | 4.84 | 3.29 | 7.03 |
| ACTCGGAGGACAAAGGTCAGGGCTACGCCAGTGA | 6.45 | 5.95 | 0.934 | 6.71 | 3.63 | 1.02 | 1.33 |
| CGAACAAGGTCATTGACAGGACAGTGAATAGTAA | 6.27 | 5.95 | 4.45 | 5.53 | 3.96 | 2.16 | 3.2 |
| CCTTACGGGTAACGAGGTTATAGCACGACGAGCG | 1.01 | 0.837 | -0.598 | 1.43 | 1.35 | 0.247 | 0.527 |
| CCTACTGGACCAAGGTCATTGATCAGTCAAAGCA | 3.7 | 2.94 | 1.91 | 3.39 | 3.43 | 2.69 | 3.61 |
| CCTACTGGGCCAAAGAGGTCATTGATGCCGATAA | 4.01 | 3.31 | 1.39 | 4.45 | 3.35 | 0.927 | 3.97 |
| GCTGCTAGGTCAACTGATGGTCACCTAAAGCTCG | 5.53 | 5.1 | 1.29 | 3.52 | 3.38 | 1.69 | 0.0494 |
| AGTCAAAGTTGAGGACGAGGTAACGTAAAGCACG | 1.38 | 1.24 | -0.405 | 0.856 | 3.3 | 1.96 | 0.344 |
| AGAATGAGGTTACCAAAGTTCAGGGAAACGCTTG | 4.44 | 3.52 | 1.62 | 4.3 | 4.02 | 0.878 | 2.32 |
| CTATGTAGGTTACGGGGGTCATTCAGTTTGAAAG | 5.91 | 4.59 | 2.61 | 6.14 | 4.12 | 2.03 | 5.93 |
| ATTTGTAGGTTACATCCGGGTCATTCAGGCTATG | 4.18 | 2.41 | 1.3 | 3.47 | 3.85 | 3.39 | 4.18 |
| CCTTACGGGTCAAGGTTATAGCCCGGGTGGTACG | 5.05 | 5.24 | -0.0321 | 5.76 | 3.1 | 0.694 | 1.24 |
| TGTCAATGTTCAAAGGTAACGTAAGTATCCACAC | 0.811 | 0.759 | -0.404 | 0.776 | 1.24 | -0.064 | -0.453 |
| TTACCAAGGTCAAGGTCGTTGATCCCTCTGTAGA | 6.48 | 6.91 | 3.27 | 6.84 | 4.38 | 3.6 | 4.9 |
| CCTTACGGGTCCCTCCAGGTTATAGCATCGGAGT | 0.0762 | 0.0141 | -1.22 | 0.2 | 3.05 | 0.1 | 0.267 |
| ATCTCTAGGTTAAGATAGTTCAGTGAATGCAAAT | 1.73 | 1.87 | 0.534 | 1.14 | 1.81 | 0.578 | 0.933 |
| TCTAGTTGGTCTAAGGTCACACACTCGAAATGCG | 4.63 | 4.37 | 2.21 | 4.71 | 4.63 | 5.66 | 2.99 |
| TAGCCTAGGTTATGGGCCAGTATACCACGCGAAC | 0.379 | 0.719 | -0.976 | 0.432 | 0.373 | -0.271 | -0.399 |
| CGTCCAAGGTCACGGTCAGTGAAAGAGACTCGAA | 7.19 | 8.03 | 4.12 | 7.6 | 4.29 | 3.63 | 2.8 |
| TCTTGTAGATCAACAGGAGGTTAATAAAGATCGA | 0.776 | 0.301 | 0.161 | 1.03 | 0.904 | -0.0853 | -0.179 |
| TGTCAACGTTCAAAGGTAACGTAAGTATCCACAC | 1.28 | 1.09 | -0.465 | 1.27 | 1.46 | -0.221 | -0.0342 |
| GATATAGGGTCAGCTAGAGGCCAGAGTATGGAAA | 6.81 | 5.11 | 1.67 | 4.63 | 3.42 | 0.95 | 0.867 |
| GCTTACGGGTCCAAGGTTATAGCATGAATAGAAT | 0.631 | 0.599 | 2.18 | 0.914 | 1.34 | 0.551 | 1.97 |
| AGAATGAGGTCAAGATCAGGGAAACAGAATACAT | 6.53 | 6.24 | 4.15 | 6.66 | 4.29 | 2.98 | 3.31 |
| AAAACAGGGTCATCGTAGGCCAGAGTACGCACAG | 6 | 5.11 | 3.74 | 7.23 | 4.81 | 1.58 | 4.06 |
| AGAATGGGGTTACCAAAGATCAGGGAAACGCTTG | 2.9 | 1.43 | 1.25 | 4.79 | 3.07 | 0.513 | 0.217 |
| CCTACTGGGCCTAAGGTCATTGATTCCAATGCTC | 3.16 | 2.83 | 1.17 | 3.44 | 3.88 | 4.55 | 2.68 |
| ATATGTAGGTTAGGGTCAGTCAGAAAGTAGGGAA | 3.08 | 3.14 | 1.04 | 3.37 | 3.32 | 2.69 | 1.79 |
| CCAACTGGGCCAAAAAGGTCATTGATGCCGATAA | 4.71 | 4.35 | 0.992 | 5.08 | 3.11 | 0.427 | 2.62 |
